From PubChem BioAssay
Inconclusive results are not listed. Active and inactive are the calls of the source.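 The calls were made as follows, unless noted: active = growth inhibition above 25% in both replicates, a cutoff set 3 SD above the mean; inconclusive = above 25% in only one replicate; inactive = the rest.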

Experiments:
[1] = Her2 expression decrease, cell viability multiplex – SKBR3 breast tumor cells, AlphaScreen, ATP viability, primary screen (AID 461;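 active = Her2 level under about 52% in both replicate screens, with viability over 70% of control, limit read from the data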;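 as to Her2 level: lower value means less Her2 protein in the cells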;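 as to viability: percent of carrier control wells set as 100% viability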); settings: SKBR3 Her2 protein level, 18-24 h, measured here: SKBR3 viability, ATP luminescence, at 10 µM
[2] = target: Receptor tyrosine-protein kinase erbB-2 (Homo sapiens) (UniProt P04626); assay: as above; settings: 18-24 h, at 10 µM, stronger effect = lower value
[3] = reduced viability of SK-BR-3 breast cancer cells – cell-based, 24 h, human, pilot screen (AID 572;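 active = viability at or below 10% of carrier control in both of two separate runs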;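 also: compound exposure lasted between 18 and 24 h rather than exactly 24 h; 100% = carrier-treated control wells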); settings: SK-BR-3 viability, CellTiter-Glo luminescence, at 10 µM, stronger effect = lower value
[4] = HUVEC growth inhibition – cell-based, human, primary screen (AID 575;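 active = viability at or below 30% in both replicate assays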;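 also: 100% = median of untreated cell wells with 0.1% DMSO on each plate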); settings: HUVEC proliferation, CellTiter-Glo luminescence, 72 h; at 10 µM; stronger effect = lower value
[5] = H69AR cell proliferation blockers – human, duplicate replicates, primary screen (AID 580;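 active = viability at or under a set limit in both replicates, limit being median viability minus 3 SD, cut at about 48% in these data, passing the limit was not always enough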;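 also: 100% = mean luminescence of untreated wells and 0% = no signal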); settings: H69AR lung tumor cells viability, ATP luminescence, 72 h; at 10 µM; stronger effect = lower value
[6] = MRP1 drug-resistance reversers in H69AR cells – cell-based, doxorubicin co-treatment, pilot screen (AID 601;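 active = viability loss from added drug above about 55%, and viability with drug at most 40%, in both replicates, limit read from the data, passing the limit was not always enough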); settings: CellTiter-Glo, 72 h, at 10 µM; for differential viability (reversal): stronger effect = higher value
[7] = yeast transport mutant growth inhibition pilot in 384-well plates, post-Golgi transport modulator project (AID 636; in the data active = inhibition above about 31%); settings: absorbance 615 nm, about 18 h, stronger effect = higher value
[8] = growth suppression of yeast trafficking mutant, preliminary HTS, modulators of trafficking downstream of Golgi apparatus project, 1536-format plate, OD 615 nm (AID 637; in the data active = inhibition above about 30%); settings: yeast transport mutant growth, absorbance 615 nm, 18 h; stronger effect = higher value
[9] = S. cerevisiae growth inhibition in permissive medium (OD615), pilot counter-assay for S. cerevisiae lifespan shortening project, permissive growth control (AID 705); settings: OD615, 24 h, at 10 µM, stronger effect = higher value
[10] = S. cerevisiae growth inhibition in restrictive medium, OD615, pilot screen, restrictive growth control, yeast lifespan reduction project (AID 706;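 active = growth inhibition above a set limit, 3 SD over mean compound inhibition, in both replicates, cut at about 43% in these data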;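 also: modified DeaD lifespan yeast strain shifted to restrictive glucose medium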); settings: OD615, 48 h, at 10 µM, stronger effect = higher value
[11] = doxorubicin toxicity protection in MRP-1 cells – H69AR cells, CellTiter-Glo, duplicate, MRP-1 activator project, pilot screen (AID 807;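 active = viability increase at or above a cutoff of the median across tested compounds plus 3 SD, cut at about 8.5% in these data, passing the limit was not always enough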;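 also: compound pretreatment 18-22 h then 72 h combined with doxorubicin; 0% = doxorubicin alone and 100% = vehicle without doxorubicin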); settings: H69AR viability with doxorubicin, CellTiter-Glo luminescence; at 10 µM; stronger effect = higher value
[12] = viability of HCT116 without oncogenic beta-catenin – human colon tumor cells, pilot screen (AID 823;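 active = cell viability at or below a set limit in both duplicate runs, the limit being the all-compound median minus 4 SD, cut at about 23% in these data, passing the limit was not always enough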;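 also: 0% = wells killed by 20 µM Hyamine and 100% = untreated DMSO cell wells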); settings: HCT116 beta-catenin knockout viability, CellTiter-Glo, 60 h; at 10 µM; stronger effect = lower value
[13] = viability of PTEN-null HCT116 cells – cell-based, HCT116 clonal line, CellTiter-Glo, pilot screen (AID 824;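 active = viability at or below 27.92% in each of two runs, the all-compound median minus 4 SD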;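 also: 0% = 20 µM Hyamine control and 100% = vehicle cell control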); settings: HCT116 PTEN-deleted viability, 60 h, at 10 µM, stronger effect = lower value
[14] = RAM pathway blockade in budding yeast – dse1pr::URA3 reporter, 5-FOA selection, pilot screen (AID 869;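 active = inhibition over a set limit, the all-compound mean plus 3 SD, in both replicate runs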;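 also: 0% = DMSO wells with no growth and 100% = 10 µM 1-NA-PP1 with full growth; RAM network block rescues cells from 5-FOA so hits raise OD615 growth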); settings: S. cerevisiae dse1pr::URA3 5-FOA growth, OD615, 2 d; at 10 µM; stronger effect = higher value; strain carries analog-sensitive mutant Cbk1 kinase
[15] = RAM signaling pathway blockade in yeast – S. cerevisiae, Pdr1DBD-CYC8 efflux-inhibited sensitized strain, primary screen (AID 1298;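 active = RAM network inhibition above 8.4% in each of two replicates, 3 SD over the compound average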;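 also: 0% = DMSO untreated cells without growth and 100% = 10 µM 1-NA-PP1 full growth; higher means more yeast growth rescued from 5-FOA killing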); settings: S. cerevisiae cbk1-as DSE1-URA3 strain, 5-FOA growth OD615, 2 d; at 50 µM; stronger effect = higher value
[16] = H69AR cells + 2 uM doxorubicin, measured here: viability with 2 uM doxorubicin, stronger effect = lower value
[17] = H69AR cells, compound alone cytotoxicity

Receptor tyrosine-protein kinase erbB-2 (Homo sapiens), sequence (P04626 whole entry, looked up): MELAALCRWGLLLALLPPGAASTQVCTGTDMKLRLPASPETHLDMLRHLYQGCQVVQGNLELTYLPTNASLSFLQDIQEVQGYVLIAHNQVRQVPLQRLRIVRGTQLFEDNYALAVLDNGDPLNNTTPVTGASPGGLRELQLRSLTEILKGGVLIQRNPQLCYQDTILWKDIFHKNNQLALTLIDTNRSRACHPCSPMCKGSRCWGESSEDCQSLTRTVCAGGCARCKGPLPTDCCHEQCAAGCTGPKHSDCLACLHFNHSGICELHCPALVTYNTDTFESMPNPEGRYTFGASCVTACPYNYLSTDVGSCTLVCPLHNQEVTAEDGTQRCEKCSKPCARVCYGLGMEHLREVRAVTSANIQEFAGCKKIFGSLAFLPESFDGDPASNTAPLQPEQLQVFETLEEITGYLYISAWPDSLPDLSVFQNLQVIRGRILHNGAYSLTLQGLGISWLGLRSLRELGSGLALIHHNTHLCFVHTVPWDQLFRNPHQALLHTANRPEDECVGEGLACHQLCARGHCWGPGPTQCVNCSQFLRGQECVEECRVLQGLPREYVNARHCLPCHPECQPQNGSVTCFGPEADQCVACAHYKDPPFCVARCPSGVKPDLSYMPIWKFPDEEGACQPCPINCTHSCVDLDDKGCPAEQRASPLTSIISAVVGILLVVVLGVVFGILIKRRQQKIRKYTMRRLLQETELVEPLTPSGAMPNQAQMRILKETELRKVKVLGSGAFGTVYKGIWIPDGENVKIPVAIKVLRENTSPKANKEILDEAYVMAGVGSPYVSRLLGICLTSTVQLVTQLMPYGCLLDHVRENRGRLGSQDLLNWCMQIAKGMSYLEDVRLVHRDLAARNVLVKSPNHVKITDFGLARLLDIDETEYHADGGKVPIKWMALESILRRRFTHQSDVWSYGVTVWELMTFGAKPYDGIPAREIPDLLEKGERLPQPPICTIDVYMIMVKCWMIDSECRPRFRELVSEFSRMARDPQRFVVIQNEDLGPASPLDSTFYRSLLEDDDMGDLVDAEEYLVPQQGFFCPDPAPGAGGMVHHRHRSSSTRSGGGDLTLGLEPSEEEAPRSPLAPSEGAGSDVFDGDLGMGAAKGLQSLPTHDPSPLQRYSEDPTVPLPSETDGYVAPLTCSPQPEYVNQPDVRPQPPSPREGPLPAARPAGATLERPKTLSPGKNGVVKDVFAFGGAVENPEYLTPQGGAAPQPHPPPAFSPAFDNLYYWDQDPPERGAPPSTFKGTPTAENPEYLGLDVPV

| SMILES | viability [1] [%] | Her2 level [2] | viability [3] | viability [4] | viability [5] | differential viability (reversal) ([6]; H69AR cells + 2 uM doxorubicin) | viability [6, 16] [%] | viability [6, 17] [%] | inhibition [7] | inhibition [8] | growth inhibition [9] | growth inhibition [10] | viability increase [11] | viability [12] | viability [13] | inhibition [14] | RAM network inhibition [15] |
| --- | --- | --- | --- | --- | --- | --- | --- | --- | --- | --- | --- | --- | --- | --- | --- | --- | --- |
| O=C1CC(c2ccccc2)CC(O)=C1C=NCCN1CCOCC1 (stereo not drawn) | 96.5 | 85.5% (inactive) | 96.5% (inactive) | 85.7% (inactive) | 102% (inactive) | 5.44% (inactive) | 96.2 | 102 | -7.97% (inactive) | -1.48% (inactive) | -4.59% (inactive) | 9.74% (inactive) | 0.42% (inactive) | 94.7% (inactive) | 93.2% (inactive) | 1.16% (inactive) | -0.52% (inactive) |
| C(=N\c1c(-c2ccccc2)nc2n1CCS2)/c1ccccc1 | 102 | 104% (inactive) | 102% (inactive) | 85.9% (inactive) | 100% (inactive) | 10.5% (inactive) | 89.5 | 100 | -1.69% (inactive) | -6% (inactive) | 1.59% (inactive) | 40.4% (inactive) | -4.2% (inactive) | 84.8% (inactive) | 90.2% (inactive) | 0.675% (inactive) | 6.86% (inactive) |
| COCCNC(=O)CN1C(=O)CSc2ncccc21 | 83.5 | 88% (inactive) | 83.5% (inactive) | 97.8% (inactive) | 86.4% (inactive) | -8.7% (inactive) | 95.1 | 86.4 | -4.67% (inactive) | -0.33% (inactive) | 2.19% (inactive) | -5.72% (inactive) | -0.21% (inactive) | 102% (inactive) | 92% (inactive) | 1.92% (inactive) | 0.97% (inactive) |
| CCOC(=O)c1nc2sc3c(c2c(=O)[nH]1)CCCC3 | 80.5 | 100% (inactive) | 80.5% (inactive) | 93.8% (inactive) | 83.5% (inactive) | -3.7% (inactive) | 87.2 | 83.5 | -2.31% (inactive) | -16% (inactive) | 10.2% (inactive) | 12.2% (inactive) | -1.32% (inactive) | 107% (inactive) | 99.3% (inactive) | 2.02% (inactive) | 3.93% (inactive) |
| CCOC(=O)N1CCC(NC(=O)CN2C(=O)CCSc3ccccc32)CC1 | 96.5 | 97.5% (inactive) | 96.5% (inactive) | 87.5% (inactive) | 93.1% (inactive) | -3.45% (inactive) | 96.6 | 93.1 | -1.87% (inactive) | -1.15% (inactive) | 5.44% (inactive) | -4.73% (inactive) | 1.02% (inactive) | 106% (inactive) | 101% (inactive) | 2.65% (inactive) | -0.42% (inactive) |
| Cc1nc2ccc(C(=O)c3ccccc3)cc2[nH]1 | 102 | 82% (inactive) | 102% (inactive) | 110% (inactive) | 94.2% (inactive) | 2.49% (inactive) | 91.7 | 94.2 | -3.64% (inactive) | 0.33% (inactive) | -6.26% (inactive) | 2.11% (inactive) | 0.26% (inactive) | 99.4% (inactive) | 100% (inactive) | 1.42% (inactive) | 5% (inactive) |
| CCCOc1ccc(C2C(C(=O)OC)=CN(CCOC)C=C2C(=O)OC)cc1 | 89 | 92% (inactive) | 89% (inactive) | 96.4% (inactive) | 90.4% (inactive) | -2.27% (inactive) | 92.7 | 90.4 | -3.12% (inactive) | 3.11% (inactive) | -11.5% (inactive) | 12.8% (inactive) | -2.37% (inactive) | 81.5% (inactive) | 84.4% (inactive) | 2.16% (inactive) | 5.46% (inactive) |
| CCOC(=O)N1CCN(C(=O)c2ccc(CS(=O)(=O)c3ccc(OC)cc3)o2)CC1 | 88 | 88% (inactive) | 88% (inactive) | 104% (inactive) | 89.2% (inactive) | -9.97% (inactive) | 99.2 | 89.2 | -4.67% (inactive) | 0% (inactive) | -12.3% (inactive) | -27.2% (inactive) | -1.05% (inactive) | 104% (inactive) | 97.4% (inactive) | -0.045% (inactive) | 4.85% (inactive) |
| Cc1noc(/C=C/N(C)C)c1S(=O)(=O)N1CCCC(C(=O)N2CCc3ccccc32)C1 (stereo not drawn) | 104 | 99% (inactive) | 104% (inactive) | 86.3% (inactive) | 89.2% (inactive) | -5.5% (inactive) | 94.7 | 89.2 | -5.2% (inactive) | -0.33% (inactive) | 5.67% (inactive) | -0.63% (inactive) | -0.98% (inactive) | 103% (inactive) | 109% (inactive) | 1.35% (inactive) | 4.08% (inactive) |
